This passage reports inhibition results from PubChem BioAssay.

Unmarked numbers belong to inactive results. Calls of active or inactive are those of the source.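 Rule for the calls: active = inhibition above 50%; inactive = the rest.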

The inhibition is the relative decrease from the control value, in per cent.

The nature of the assay: HepG2 cytotoxicity, primary screen, cytotoxicity control for P. falciparum antimalarial project, cell-based, ATP luminescence (AID 2303).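 Note: 0% = DMSO wells and 100% = digitonin-killed cells.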 To be noted: HepG2 viability, 24-48 h, at 10 µM, stronger effect = higher value.
As for `O=C(NCCCCCN1CCC(c2c[nH]c3ccccc23)CC1)c1ccc(Cl)c(Cl)c1`, the inhibition was 48%.
For the compound `COc1cc(Cc2cnc(N)nc2N)cc(OCCCCCC(N)=O)c1OC`, the inhibition is -33%.
Next, `O=C(/C=C/c1ccc(C(F)(F)F)cc1)NCCCCCN1CCN(C(=O)Nc2ccc(F)c(Cl)c2)CC1`: 35%; `O=C(NC1CC1)c1ccc(N2CCC(COc3cccc(F)c3)CC2)nc1`: 0%; `O=C(Nc1cccc(CN2CCCN(Cc3ncc[nH]3)CC2)c1)c1cc2ccccc2s1`: 22%.
Next, `O=c1cc(NCCCNCc2cc3c(Cl)cc(Cl)cc3[nH]2)[nH]c2ccccc12`: -10%; `COc1ccc(CNCc2ccc(-c3cccc(-c4nc5c(C)cccc5[nH]4)c3)cc2)cc1`: 69% (active); `CN(C)Cc1cccc(CNC(=O)c2sccc2OCc2ccc(Cl)cc2)c1`: 7%.
Next, `COc1cc2nc(SCC(C)C)n(CCCn3ccnc3)c(=N)c2cc1OC`: 15%; `CCOc1ccc2nc(C)cc(NN=Cc3cccc(F)c3)c2c1`: -3%.
Turning to `O=C(NC1CC1)c1ccc(N2CCC(Cc3ccccc3)CC2)c([N+](=O)[O-])c1`, the inhibition is 12%.
On to `O=S(=O)(ON=C1CCc2ccccc21)c1ccc(Cl)cc1`, for which the inhibition was -2%.
To `CCc1cn2c3c(cc(C(=O)N[C@@H](Cc4cccc(F)c4)[C@H](O)CNC4CCOCC4)cc13)N(C)S(=O)(=O)CC2` belongs -2%; to `COc1ccc(Cl)cc1NC(=O)C(C)Nc1ccc(-c2ccccc2)cc1` (configuration not stated), -1%; to `CC(Cc1ccc(OCCCCOc2ccccc2)cc1)NCCc1ccc(Oc2ccccc2)cc1` (configuration not stated), 99% (active).
Next, `OCCN1CCN(Cc2ccc(-c3cccc(-c4nc5ccc(C(F)(F)F)cc5[nH]4)c3)cc2)CC1`: 29%; `CCN(CC)CCN(Cc1ccc(-c2ccc(C(F)(F)F)cc2)cc1)C(=O)Cn1cc(CCCCc2cccc(F)c2F)c(=O)c2ccccc21`: 18%.
To `O=c1c(NCCCN(Cc2ccc(F)cc2)c2ccccn2)c(NCc2cccnc2)c1=O` belongs -2%; to `COc1ccc(-c2ccc(NC(=O)c3ccc(F)cc3)cc2)cc1CN1CCCN(C)CC1`, 29%.
Turning to `O=C(Nc1cncc(NC(=O)c2ccc(Cl)c(Cl)c2)c1)c1ccc(Cl)c(Cl)c1`, the inhibition is 12%.
`CCn1cnc2c(Nc3cccc([N+](=O)[O-])c3)nc(N3CCC(N4CCCCC4)CC3)nc21`: the inhibition was 31%.
Next, `NC1CCN(c2nc(NCCCc3ccc(O)cc3)nc(NCc3ccccc3-c3ccc(C(F)(F)F)cc3)n2)CC1`: 15%; `CC(C)CNC(=O)c1cncc(-c2cccc(CNC3Cc4ccccc4C3)c2)c1`: 4%; `CC(C)COc1ccc(Cl)cc1Cc1nc(-c2nc3nc(N4CCN(C)CC4)ccc3[nH]2)cs1`: 29%.
Next, `COc1cc(OC)cc(C(=O)Nc2nc(-c3ccccn3)cs2)c1`: 47%; `O=C(Nc1ccccc1)Nc1ccc(-c2cccc(-c3nc4ccc(C(F)(F)F)cc4[nH]3)c2)cc1`: 59% (active).
To `CN(CCCCCN1CCC(NC(=O)Nc2ccc(Oc3ccccc3)cc2)C1)C(=O)/C=C/c1ccc(Cl)c(Cl)c1` (configuration not stated) belongs 50% (active).
Consider `CCCCNCc1ccc(-c2nc(CN(C(=O)Nc3cc([N+](=O)[O-])ccc3F)C3Cc4ccccc4C3)cs2)cc1`, for which the inhibition was 15%.
To `Cc1cc(NC(=O)Nc2ccc3nccc(N4CCN(C)CC4)c3c2)ccc1Br` belongs 31%; to `CS(=O)(=O)c1cccc(-c2cnc(N)c3cc(-c4cccc(F)c4)ccc23)c1`, 45%; to `CC(C)Cn1c(Sc2ccc(C#N)c([N+](=O)[O-])c2)nnc1-c1ccccc1Cl`, 18%.
Next, `Cc1cc(C(=O)Nc2nc(-c3ccccn3)nc3ccsc23)no1`: 44%.
To `Cc1cc(N(CCO)CCCN2CCCCC2)nc(Nc2ccc(Cl)cc2)n1` belongs 12%; to `Cc1cccc(Cl)c1Nc1nnc(-c2cccc(C(=O)NC[C@@H]3CC[C@H]4C[C@@H]3C4(C)C)c2)o1`, 2%.
On to `C=CCOC(=O)N1CCC(CNCc2cccc(-c3cccc(-c4nc5c(C)cccc5[nH]4)c3)c2)C1` (configuration not stated), for which the inhibition was 22%.
Consider `CCC1CCCCN1S(=O)(=O)c1ccc(NC(=O)c2cc(C)on2)cc1` (configuration not stated), for which the inhibition was 0%.
Next, `COc1ccc(-c2ccc(S(=O)(=O)Nc3cc4c(cc3OC(C)C)CCNCC4)cc2)cc1`: 16%.
